Data on 153 variants can be found in a collection of fitness landscapes (doi:10.1126/science.1257360).

Over roughly 140,000 sequences, “enrichment ratio after two sorts for PhoP signalling” has its median near 0; the highest 2% begin near 11. The sample as a whole holds a higher share of the highest values than the screen did.

The chains are these.
B1: PhoQ; a variant is named by its letters at X, in order, P23837 (parent)
chain: MKKLLRLFFPLSLRVRFLLATAAVVLVLSLAYGMVALIGYSVSFDKTTFRLLRGESNLFYTLAKWENNKLHVELPENIDKQSPTMTLIYDENGQLLWAQRDVPWLMKMIQPDWLKSNGFHEIEADVNDTSLLLSGDHSIQQQLQEVREDDDDAEMTHSVAVNVYPATSRMPKLTIVVVDTIPVELKSSYMVWSWFIYVLSANLLLVIPLLWVAAWWSLRPIEALAKEVRELEEHNRELLNPATTRELTSLVRNLNRLLKSERERYDKYRTTLTDLTHSLKTPLXXLQXXLRSLRSEKMSVSDAEPVMLEQISRISQQIGYYLHRASMRGGTLLSRELHPVAPLLDNLTSALNKVYQRKGVNISLDISPEISFVGEQNDFVEVMGNVLDNACKYCLEFVEISARQTDEHLYIVVEDDGPGIPLSKREVIFDRGQRVDTLRPGQGVGLAVAREITEQYEGKIVAGESMLGGARMEVIFGRQHSAPKDE

This test covers variants of B1. The experiment in a line: enrichment ratio after two sorts for PhoP signalling (ratio (wild type AVST 3.29)); higher = more functional. To be noted: with PhoP (E. coli).
Consider NESI, for which the enrichment ratio was not above 0.25.

On to PFYL, for which the enrichment ratio was not above 0.25.

Consider GFIL, for which the enrichment ratio was not above 0.25.

On to INEF, for which the enrichment ratio was not above 0.25.

Take MTNK: the enrichment ratio is not above 0.25.

For the variant IERL, the enrichment ratio was not above 0.25.

Take MGNR: the enrichment ratio is not above 0.25.

For FHQW, the enrichment ratio was not above 0.25.

Regarding WMHQ, the enrichment ratio was not above 0.25.

For the variant VIIW, the enrichment ratio is not above 0.25.

Regarding SDRC, the enrichment ratio was not above 0.25.

Regarding SYIC, the enrichment ratio amounted to 0.411.

In the case of SDIC, the enrichment ratio stood at 15.1.

Consider VCHE, for which the enrichment ratio is not above 0.25.

For the variant GIRT, the enrichment ratio was not above 0.25.

On to ASTM, for which the enrichment ratio was 12.3.

For the variant ASDH, the enrichment ratio was not above 0.25.

As to ASRM, the enrichment ratio was not above 0.25.

As for ASAM, the enrichment ratio worked out at 20.2.

Consider ASGD, for which the enrichment ratio was not above 0.25.

On to ASPM, for which the enrichment ratio came out at 0.773.

For the variant ASAY, the enrichment ratio came to 4.58.

Regarding ASGM, the enrichment ratio worked out at 22.7.

In the case of ASWM, the enrichment ratio is not above 0.25.

As for TKYS, the enrichment ratio was not above 0.25.

Consider NHDM, for which the enrichment ratio was not above 0.25.

Consider KGIG, for which the enrichment ratio is not above 0.25.

Take IWNF: the enrichment ratio is not above 0.25.

Turning to ETES, the enrichment ratio is not above 0.25.

In the case of IRLA, the enrichment ratio is 0.272.

In the case of GMFY, the enrichment ratio was not above 0.25.

Regarding FLEE, the enrichment ratio was not above 0.25.

With PCYL, the enrichment ratio is not above 0.25.

As to FIHC, the enrichment ratio was not above 0.25.

For LFFW, the enrichment ratio was not above 0.25.

With TMQP, the enrichment ratio is not above 0.25.

As for MMQI, the enrichment ratio was not above 0.25.

In the case of KMQS, the enrichment ratio is not above 0.25.

In the case of TMQS, the enrichment ratio came out at 14.3.

Consider TMQI, for which the enrichment ratio was determined as 12.3.

On to NMQS, for which the enrichment ratio was not above 0.25.

For the variant KESH, the enrichment ratio is not above 0.25.

With VQMH, the enrichment ratio was not above 0.25.

RVAL: the enrichment ratio was not above 0.25.

On to TFSS, for which the enrichment ratio was determined as 11.4.

Consider TFSK, for which the enrichment ratio is not above 0.25.

As for CFSS, the enrichment ratio is 11.9.

As for WFSS, the enrichment ratio is not above 0.25.

Turning to TGSS, the enrichment ratio amounted to 11.

VFSS: the enrichment ratio was not above 0.25.

On to LGDN, for which the enrichment ratio is not above 0.25.

For the variant FQYK, the enrichment ratio was not above 0.25.

With ITSM, the enrichment ratio was found to be 2.11.

For the variant SNSF, the enrichment ratio turned out to be 10.8.

Take SISM: the enrichment ratio amounted to 16.

Consider KYSM, for which the enrichment ratio was not above 0.25.

For the variant SISF, the enrichment ratio stood at 10.7.

With SVGM, the enrichment ratio amounted to 9.35.

On to LTSM, for which the enrichment ratio was not above 0.25.

Take SNSM: the enrichment ratio stood at 33.4.

In the case of SVSM, the enrichment ratio amounted to 13.3.

For SVRM, the enrichment ratio is not above 0.25.

With STSM, the enrichment ratio stood at 16.4.

Consider HVDL, for which the enrichment ratio is not above 0.25.

In the case of YFNP, the enrichment ratio was not above 0.25.

On to PTIT, for which the enrichment ratio was not above 0.25.

Consider IFSN, for which the enrichment ratio is not above 0.25.

KGDF: the enrichment ratio was not above 0.25.

Consider SMHF, for which the enrichment ratio is not above 0.25.

Take SMSF: the enrichment ratio worked out at 5.95.

On to SSSM, for which the enrichment ratio was 14.8.

With FCSM, the enrichment ratio is 0.747.

Take SDSM: the enrichment ratio was determined as 1.33.

As to NSSM, the enrichment ratio came out at 0.911.

Consider SRSM, for which the enrichment ratio was determined as 0.977.

On to SQSM, for which the enrichment ratio came out at 15.9.

On to SMSM, for which the enrichment ratio is 12.4.

On to SCSM, for which the enrichment ratio is 14.5.

As to SCSF, the enrichment ratio was 9.85.

Take SSSF: the enrichment ratio was 10.

Regarding SGVE, the enrichment ratio was not above 0.25.

Regarding SWGV, the enrichment ratio is not above 0.25.

Take IDET: the enrichment ratio was not above 0.25.

As for RIHD, the enrichment ratio is not above 0.25.

For the variant LNHQ, the enrichment ratio was not above 0.25.

For IEMK, the enrichment ratio was not above 0.25.

On to EVHQ, for which the enrichment ratio was not above 0.25.

On to KSSM, for which the enrichment ratio was not above 0.25.

In the case of SPSM, the enrichment ratio was not above 0.25.

On to SGSM, for which the enrichment ratio is 12.7.

For TSSM, the enrichment ratio is 24.4.

For TTSM, the enrichment ratio is 14.8.

Consider MMSM, for which the enrichment ratio was determined as 7.2.

Consider YTSM, for which the enrichment ratio amounted to 1.02.

For the variant TVSM, the enrichment ratio was found to be 37.3.

Turning to NVSM, the enrichment ratio was not above 0.25.

For the variant SGSF, the enrichment ratio was determined as 1.84.

On to KQSM, for which the enrichment ratio was not above 0.25.

For the variant KQAV, the enrichment ratio is not above 0.25.

With DAHD, the enrichment ratio was not above 0.25.

With QSHT, the enrichment ratio is not above 0.25.

As to PIQW, the enrichment ratio is not above 0.25.

As for FMCI, the enrichment ratio is not above 0.25.

On to MYGI, for which the enrichment ratio was not above 0.25.

As for ICFI, the enrichment ratio was not above 0.25.

VCSA: the enrichment ratio was not above 0.25.

Consider YCHV, for which the enrichment ratio was not above 0.25.

For HSSA, the enrichment ratio was not above 0.25.

With SMEV, the enrichment ratio is not above 0.25.

For NVAK, the enrichment ratio is not above 0.25.

For GVAM, the enrichment ratio amounted to 15.2.

For MVWM, the enrichment ratio amounted to 0.553.

With GVPM, the enrichment ratio was not above 0.25.

On to MVAM, for which the enrichment ratio is 39.4.

Consider MVPM, for which the enrichment ratio was not above 0.25.

As to GVAK, the enrichment ratio was determined as 11.7.

Take GVTM: the enrichment ratio stood at 8.91.

MVAK: the enrichment ratio was 5.7.

As to SAME, the enrichment ratio came out at 0.508.

WCYN: the enrichment ratio was not above 0.25.

As to KFKF, the enrichment ratio was not above 0.25.

On to GTRF, for which the enrichment ratio is not above 0.25.

As to KSNL, the enrichment ratio is not above 0.25.

In the case of KSNN, the enrichment ratio is not above 0.25.

Turning to TSNN, the enrichment ratio is 12.2.

Consider LCNN, for which the enrichment ratio was not above 0.25.

As to FSNL, the enrichment ratio is not above 0.25.

TSNL: the enrichment ratio was determined as 12.5.

Take LVAI: the enrichment ratio is not above 0.25.

For the variant NFCN, the enrichment ratio was not above 0.25.

Turning to TCSV, the enrichment ratio worked out at 17.7.

For KCSV, the enrichment ratio is not above 0.25.

Regarding VEEF, the enrichment ratio was not above 0.25.

Take KCAH: the enrichment ratio was not above 0.25.

On to TCEF, for which the enrichment ratio worked out at 13.2.

For KCEF, the enrichment ratio is not above 0.25.

Turning to HVSV, the enrichment ratio was not above 0.25.

For TCAH, the enrichment ratio came out at 11.7.

In the case of KCAV, the enrichment ratio is not above 0.25.

On to TCAV, for which the enrichment ratio was 13.4.

As to VCAH, the enrichment ratio was not above 0.25.

With TCAE, the enrichment ratio was not above 0.25.

With SLYY, the enrichment ratio is not above 0.25.

In the case of DQFN, the enrichment ratio is not above 0.25.

As for RPHE, the enrichment ratio is not above 0.25.

In the case of SDPC, the enrichment ratio was not above 0.25.

For FRSR, the enrichment ratio is not above 0.25.

For the variant TCGY, the enrichment ratio turned out to be 20.3.

With FCAS, the enrichment ratio was not above 0.25.

As for VCSM, the enrichment ratio amounted to 3.67.

With KCAS, the enrichment ratio was not above 0.25.

In the case of TCLS, the enrichment ratio was 7.88.

As for TCSM, the enrichment ratio is 18.9.
